Inconclusive results are not listed. Unmarked numbers belong to inactive results. Calls follow the shape of the dose curve; as a rule, active = well fitted inhibition curve with a large enough effect; inconclusive = small, poorly fitted or top-dose-only effect; inactive = no such curve, though single readings can be large or run the other way.

A short description of this test: Counterscreen for APE1 Inhibitors: Fluorescent Dye Displacement Validation Assay (AID 1707).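 Also: plate controls were ThO with dsDNA and no compound for no effect and ThO without dsDNA for full effect.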 Particulars: fluorescent dye displacement from DNA; series mostly up to 57.1 µM; activity change, negative = inhibition: at the top concentration. An excerpt: In order to distinguish true inhibitors of DNA-processing enzymes from promiscuous DNA-binding compounds among screening assay hits, we developed a homogeneous and miniaturized assay based on fluorescent dye displacement test as originally described by Tse and Boger (Accounts of Chemical Research (2004) 37: 61-69). The assay is based on the strong enhancement of fluorescence when Thiazole Orange (ThO) binds to double-stranded DNA: conversely, in the presence of a DNA-binding compound, Thiazole Orange is displaced from the DNA and its fluorescence is reduced.
Buffer. 50 mM Tris-HCl (pH7.5) containing 50mM NaCl, 2 mM MgCl2, and 0.01% Tween-20.
Buffer containing 250 nM ThO in columns 3 and 4 as negative control (no dsDNA).
Reaction mixture: 250 nM ThO and 50 nM dsDNA at final concentration dispensed throughout the plate: in columns 1, 2, 5-48. Column 1 is neutral (100% activity).
5''TAMRA- TC ACC FTC GTA CGA CTC
3'' AG TGG GAG CAT GCT GAG
where F denotes tetrahydrofuran.
Control: Pintool transfer of control compound WB64 (W4761, Sigma-Aldrich) to column 2 of all assay plates as a two-fold 16-point dilution in duplicate (concentration range 5.75 uM - 0.175 nM).
Four uL of reaction mixtures were dispensed to 1536-well Greiner black solid bottom plates. Compounds (23 nL) were transferred […] in order to measure the endpoint fluorescence using 480 nm excitation and 540 nm emission fluorescence protocol.
In the case of `O=C(O)C1CCCN(CCC=C(c2ccccc2)c2ccccc2)C1` (stereo unspecified), the “activity change, negative = inhibition” value is 1.87%.
For the compound `CCN(CC)CC#CCOC(=O)C(O)(c1ccccc1)C1CCCCC1` (stereo unspecified), the “activity change, negative = inhibition” value is -0.753%.
The figure for `CC(=O)[C@H]1CC[C@H]2[C@@H]3CCC4=CC(=O)CC[C@]4(C)[C@H]3CC[C@]12C` is -1.94%; for `CC(C)NCC(O)c1ccc(NS(C)(=O)=O)cc1` (stereo unspecified) it is 0.598%.
With `Cc1ccc(S(=O)(=O)N[C@@H](Cc2ccccc2)C(=O)CCl)cc1`, the “activity change, negative = inhibition” value was -0.221%.
As for `OCc1ccc(-c2nn(Cc3ccccc3)c3ccccc23)o1`, the “activity change, negative = inhibition” value is -3.81%.
`Nc1nc(N)c2nc(CNc3ccc(C(=O)NC(CCC(=O)O)C(=O)O)cc3)cnc2n1` (stereo unspecified): the “activity change, negative = inhibition” value is -2.42%.
For `CC(C)(C)NC(=O)[C@H]1CC[C@H]2[C@@H]3CC[C@H]4NC(=O)C=C[C@]4(C)[C@H]3CC[C@]12C`, the “activity change, negative = inhibition” value was 0.705%.
The figure for `CC1=C(C(=O)O)N2C(=O)[C@@H](NC(=O)C(N)c3ccccc3)[C@H]2SC1` (stereo partly specified) is 2.93%; for `CCN1CCCC1CNC(=O)c1cc(S(N)(=O)=O)ccc1OC` (stereo unspecified) it is 1.04%.
As to `NC(=O)c1cccc(N)c1`, the “activity change, negative = inhibition” value was 2.02%.

For the origin of these results see PubChem BioAssay (NCATS).
